Laboratory results taken from PMC9911399, “Two distinct binding modes provide the RNA-binding protein RbFox with extraordinary sequence specificity”.
Changes are numbered by the printed parent chain; changes in the protein carry UniProt numbers. Whole data set: some 16,000 sequences, median “ka relative to ugcaugu” near 0.096, cut for the highest 2% near 0.35. The sample holds the highest values, similar sequences and a random draw of the others, so the mix is not that of the screen.

T1: RBFOX1 RRM RbFoxmut (Fox-RRM*) (Homo sapiens, UniProt Q9NWB1 109-208, R118D;E147R;N151S;E152T)
T1 sequence: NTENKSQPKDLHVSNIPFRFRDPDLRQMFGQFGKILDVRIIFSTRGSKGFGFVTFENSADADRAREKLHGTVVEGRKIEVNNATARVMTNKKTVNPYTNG

B1: CCGCACG (DNA:RNA)
RNA: GGGAGACCGGAAUUCAGAUUGUCCCCGCACGUUAAAUCCCGUCGUAGCCACCA
DNA 1: CAATCTGAATTCCGGTCTCCC
DNA 2: TGGTGGCTACGACGGGATT
B2: GCACGAA (DNA:RNA)
RNA: B1 RNA with C25G, G27A, A29G, C30A, G31A
DNA 1: CAATCTGAATTCCGGTCTCCC
DNA 2: TGGTGGCTACGACGGGATT
B3: GCACGUC (DNA:RNA)
RNA: B1 RNA with C25G, G27A, A29G, C30U, G31C
DNA 1: CAATCTGAATTCCGGTCTCCC
DNA 2: TGGTGGCTACGACGGGATT
B4: CGCACCG (DNA:RNA)
RNA: B1 RNA with C26G, G27C, C28A, A29C
DNA 1: CAATCTGAATTCCGGTCTCCC
DNA 2: TGGTGGCTACGACGGGATT
B5: GCACGUG (DNA:RNA)
RNA: B1 RNA with C25G, G27A, A29G, C30U
DNA 1: CAATCTGAATTCCGGTCTCCC
DNA 2: TGGTGGCTACGACGGGATT
B6: ACGUCCG (DNA:RNA)
RNA: B1 RNA with C25A, C28U, A29C
DNA 1: CAATCTGAATTCCGGTCTCCC
DNA 2: TGGTGGCTACGACGGGATT
B7: GCACGAG (DNA:RNA)
RNA: B1 RNA with C25G, G27A, A29G, C30A
DNA 1: CAATCTGAATTCCGGTCTCCC
DNA 2: TGGTGGCTACGACGGGATT
B8: GUCCACG (DNA:RNA)
RNA: B1 RNA with C25G, C26U, G27C
DNA 1: CAATCTGAATTCCGGTCTCCC
DNA 2: TGGTGGCTACGACGGGATT
B9: GCGCACG (DNA:RNA)
RNA: B1 RNA with C25G
DNA 1: CAATCTGAATTCCGGTCTCCC
DNA 2: TGGTGGCTACGACGGGATT
B10: ACGCACG (DNA:RNA)
RNA: B1 RNA with C25A
DNA 1: CAATCTGAATTCCGGTCTCCC
DNA 2: TGGTGGCTACGACGGGATT
B11: GCACGUA (DNA:RNA)
RNA: B1 RNA with C25G, G27A, A29G, C30U, G31A
DNA 1: CAATCTGAATTCCGGTCTCCC
DNA 2: TGGTGGCTACGACGGGATT
B12: GCACGCG (DNA:RNA)
RNA: B1 RNA with C25G, G27A, A29G
DNA 1: CAATCTGAATTCCGGTCTCCC
DNA 2: TGGTGGCTACGACGGGATT
B13: UGCUUUG (DNA:RNA)
RNA: B1 RNA with C25U, C26G, G27C, C28U, A29U, C30U
DNA 1: CAATCTGAATTCCGGTCTCCC
DNA 2: TGGTGGCTACGACGGGATT
B14: CUGAGUG (DNA:RNA)
RNA: B1 RNA with C26U, C28A, A29G, C30U
DNA 1: CAATCTGAATTCCGGTCTCCC
DNA 2: TGGTGGCTACGACGGGATT
B15: UCACCCA (DNA:RNA)
RNA: B1 RNA with C25U, G27A, A29C, G31A
DNA 1: CAATCTGAATTCCGGTCTCCC
DNA 2: TGGTGGCTACGACGGGATT
B16: UAGGGAC (DNA:RNA)
RNA: B1 RNA with C25U, C26A, C28G, A29G, C30A, G31C
DNA 1: CAATCTGAATTCCGGTCTCCC
DNA 2: TGGTGGCTACGACGGGATT
B17: ACCAGGG (DNA:RNA)
RNA: B1 RNA with C25A, G27C, C28A, A29G, C30G
DNA 1: CAATCTGAATTCCGGTCTCCC
DNA 2: TGGTGGCTACGACGGGATT
B18: ACCGAGG (DNA:RNA)
RNA: B1 RNA with C25A, G27C, C28G, C30G
DNA 1: CAATCTGAATTCCGGTCTCCC
DNA 2: TGGTGGCTACGACGGGATT
B19: GAGGUUG (DNA:RNA)
RNA: B1 RNA with C25G, C26A, C28G, A29U, C30U
DNA 1: CAATCTGAATTCCGGTCTCCC
DNA 2: TGGTGGCTACGACGGGATT
B20: CACCAGG (DNA:RNA)
RNA: B1 RNA with C26A, G27C, C30G
DNA 1: CAATCTGAATTCCGGTCTCCC
DNA 2: TGGTGGCTACGACGGGATT
B21: CCCCAGG (DNA:RNA)
RNA: B1 RNA with G27C, C30G
DNA 1: CAATCTGAATTCCGGTCTCCC
DNA 2: TGGTGGCTACGACGGGATT
B22: AGGGGGG (DNA:RNA)
RNA: B1 RNA with C25A, C26G, C28G, A29G, C30G
DNA 1: CAATCTGAATTCCGGTCTCCC
DNA 2: TGGTGGCTACGACGGGATT
B23: AGGGUUG (DNA:RNA)
RNA: B1 RNA with C25A, C26G, C28G, A29U, C30U
DNA 1: CAATCTGAATTCCGGTCTCCC
DNA 2: TGGTGGCTACGACGGGATT
B24: GAGGAGG (DNA:RNA)
RNA: B1 RNA with C25G, C26A, C28G, C30G
DNA 1: CAATCTGAATTCCGGTCTCCC
DNA 2: TGGTGGCTACGACGGGATT
B25: CAGGUUG (DNA:RNA)
RNA: B1 RNA with C26A, C28G, A29U, C30U
DNA 1: CAATCTGAATTCCGGTCTCCC
DNA 2: TGGTGGCTACGACGGGATT
B26: UCCCCAC (DNA:RNA)
RNA: B1 RNA with C25U, G27C, A29C, C30A, G31C
DNA 1: CAATCTGAATTCCGGTCTCCC
DNA 2: TGGTGGCTACGACGGGATT
B27: CUACCCG (DNA:RNA)
RNA: B1 RNA with C26U, G27A, A29C
DNA 1: CAATCTGAATTCCGGTCTCCC
DNA 2: TGGTGGCTACGACGGGATT
B28: GUGUCAG (DNA:RNA)
RNA: B1 RNA with C25G, C26U, C28U, A29C, C30A
DNA 1: CAATCTGAATTCCGGTCTCCC
DNA 2: TGGTGGCTACGACGGGATT
B29: AUACAAG (DNA:RNA)
RNA: B1 RNA with C25A, C26U, G27A, C30A
DNA 1: CAATCTGAATTCCGGTCTCCC
DNA 2: TGGTGGCTACGACGGGATT
B30: CAAUGCG (DNA:RNA)
RNA: B1 RNA with C26A, G27A, C28U, A29G
DNA 1: CAATCTGAATTCCGGTCTCCC
DNA 2: TGGTGGCTACGACGGGATT
B31: GGGAUGA (DNA:RNA)
RNA: B1 RNA with C25G, C26G, C28A, A29U, C30G, G31A
DNA 1: CAATCTGAATTCCGGTCTCCC
DNA 2: TGGTGGCTACGACGGGATT

The binders below were run against T1, RBFOX1 RRM RbFoxmut (Fox-RRM*) (assay: EMSA; HiTS-Eq, 1 nM pool, 10 min; buffer printed only for the single-RNA assays: 10 mM Tris pH 7.5, 150 mM NaCl, 3.4 mM EDTA, 0.001% NP-40, 30 C). Settings: tags: His6 N-terminal (pET28a); label: 5' 32P.
Outline: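 Purified RbFox RRM, wild type or mutant, was incubated for 10 min in 50 µL with 1 nM of a 5′-radiolabelled RNA pool carrying 7 randomized nucleotides, whose flanks were annealed to DNA oligonucleotides, over a series of increasing protein concentrations. Unbound RNA was resolved on 8% native PAGE, cut out, reverse-transcribed, barcoded by PCR and sequenced on an Illumina HiSeq 2500. Relative association constants were derived from changes in read counts for each RNA species versus the control reaction and normalised to the cognate motif.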
For B1, the binding signal was 0.236 KA relative to UGCAUGU.
In the case of B2, the binding signal is reported as 0.256 KA relative to UGCAUGU.
B3 was tested, and the binding signal was 0.117 KA relative to UGCAUGU.
B4 was tested, and the binding signal was 0.17 KA relative to UGCAUGU.
B5 was tested, and the binding signal was 0.324 KA relative to UGCAUGU.
B6 was tested, and the binding signal was 0.121 KA relative to UGCAUGU.
With B7 the binding signal was 0.405 KA relative to UGCAUGU.
With B8 the binding signal was 0.114 KA relative to UGCAUGU.
In the case of B9, the binding signal is reported as 0.397 KA relative to UGCAUGU.
B10 was tested, and the binding signal was 0.354 KA relative to UGCAUGU.
In the case of B11, the binding signal is reported as 0.382 KA relative to UGCAUGU.
In the case of B12, the binding signal is reported as 0.184 KA relative to UGCAUGU.
In the case of B13, the binding signal is reported as 0.179 KA relative to UGCAUGU.
In the case of B14, the binding signal is reported as 0.142 KA relative to UGCAUGU.
For B15, the binding signal was 0.0824 KA relative to UGCAUGU.
For B16, the binding signal was 0.0789 KA relative to UGCAUGU.
In the case of B17, the binding signal is reported as 0.0771 KA relative to UGCAUGU.
In the case of B18, the binding signal is reported as 0.0689 KA relative to UGCAUGU.
For B19, the binding signal was 0.552 KA relative to UGCAUGU.
B20 was tested, and the binding signal was 0.0996 KA relative to UGCAUGU.
With B21 the binding signal was 0.0949 KA relative to UGCAUGU.
For B22, the binding signal was 0.104 KA relative to UGCAUGU.
In the case of B23, the binding signal is reported as 0.578 KA relative to UGCAUGU.
With B24 the binding signal was 0.0833 KA relative to UGCAUGU.
In the case of B25, the binding signal is reported as 0.371 KA relative to UGCAUGU.
With B26 the binding signal was 0.118 KA relative to UGCAUGU.
B27 was tested, and the binding signal was 0.0609 KA relative to UGCAUGU.
B28 was tested, and the binding signal was 0.137 KA relative to UGCAUGU.
With B29 the binding signal was 0.0924 KA relative to UGCAUGU.
In the case of B30, the binding signal is reported as 0.13 KA relative to UGCAUGU.
For B31, the binding signal was 0.267 KA relative to UGCAUGU.
